Only some compounds are listed: those with a hit (about 3.2% of all), similar ones and a draw of the others.
Tau fibril ThT = qHTS for Inhibitors of Tau Fibril Formation, Thioflavin T Binding; Microtubule-associated protein tau (Homo sapiens), P10636; recombinant tau K18 P301L, heparin-induced fibrillization, ThT fluorescence; Potency, µM (series often up to 57.4 µM), for the others: top-dose activity, negative = inhibition, actives largely listed as inhibitors; 270,000 tested, 2.1% active; AID 1460, 2008; note: nearly all actives have a fitted effect of over 55% in size
Target sequence (P10636 561-689 P618L limits assumed): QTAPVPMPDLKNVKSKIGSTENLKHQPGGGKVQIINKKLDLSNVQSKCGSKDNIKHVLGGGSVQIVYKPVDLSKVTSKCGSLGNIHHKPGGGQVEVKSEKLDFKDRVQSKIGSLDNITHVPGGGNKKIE
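Recombinant human tau K18 fragment […] carrying P301L, 15 uM unlabeled plus 0.24 uM Alexa 594-labeled, was fibrillized with 20 uM heparin in 100 mM sodium acetate pH 7 for 6 hr at 37 C; 30 uM ThT fluorescence read after 1 hr.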
TRb SRC2 PPI = qHTS for Inhibitors of the Interaction of Thyroid Hormone Receptor and Steroid Receptor Coregulator 2; Thyroid hormone receptor beta (Homo sapiens), P10828; TRbeta-SRC2 peptide binding, fluorescence polarization; receptor liganded with 1 µM T3; Potency, µM (highest dose often 106 µM), for inactives: top-dose activity change, negative = inhibition, actives largely listed as inhibitors; 280,000 tested, 0.065% active; AID 1469, 2008;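 note: plate controls were bound peptide for no effect and peptide without receptor for full effect; nearly all actives have a fitted effect of over 50% in size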
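Each compound concentration gave % activity, normalized to unbound and bound Texas Red SRC2 controls, from polarization read after 5 hr ambient incubation with T3-loaded human TRb LBD.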
Tau fluor counter = Counterscreen qHTS for Inhibitors of Tau Fibril Formation, Fluorescence Polarization; tau K18 P301L (four-repeat tau fragment) Alexa594 fluorescence, heparin fibrillization; Potency, µM (doses to about 57.7 µM), without a hit: at the top dose activity change, negative = decrease; 280,000 tested, 0.93% active; AID 1463, 2008; note: nearly all actives have a fitted effect of over 55% in size
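Human K18 P301L tau (15 uM unlabeled plus 0.24 uM Alexa 594-labeled, final) in 100 mM sodium acetate pH 7 was mixed with compound and 20 uM heparin and incubated 6 hr at 37 C.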
Tau FP inhib = qHTS for Inhibitors of Tau Fibril Formation, Fluorescence Polarization; Microtubule-associated protein tau (Homo sapiens), P10636; K18 P301L tau heparin fibrillization, Alexa594 FP, 6 h; Potency, µM (series often up to 57.7 µM), without a hit: at the highest dose activity, negative = inhibition, hits mostly inhibitors; 280,000 tested, 0.39% active; AID 1468, 2008; note: nearly all actives have a fitted effect of over 55% in size
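FP of Alexa 594-tau after heparin (20 uM) induction. Substrate: human K18 P301L, 15 uM unlabeled, 0.24 uM labeled. Buffer 100 mM sodium acetate pH 7. 6 hr, 37 C.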
RGS12 GoLoco inh = qHTS Assay for Inhibitors of RGS12 GoLoco Motif Activity (Red Fluorophore). AID 880, 2007. Gai1:RGS12 GoLoco peptide FP, rhodamine, 10 min. Guanine nucleotide-binding protein G(i) subunit alpha-1 (Homo sapiens), P63096. Potency, µM (series often up to 61.6 µM), inactives show top-dose activity, negative = inhibition, usual class: inhibitors. 230,000 tested, 0.44% active; active = well fitted inhibition curve with a large enough effect, not every such curve was filed as active; inactive = no such curve, though single readings can be large or run the other way; note: nearly all actives have a fitted effect of over 30% in size
Target sequence (P63096 whole entry, looked up): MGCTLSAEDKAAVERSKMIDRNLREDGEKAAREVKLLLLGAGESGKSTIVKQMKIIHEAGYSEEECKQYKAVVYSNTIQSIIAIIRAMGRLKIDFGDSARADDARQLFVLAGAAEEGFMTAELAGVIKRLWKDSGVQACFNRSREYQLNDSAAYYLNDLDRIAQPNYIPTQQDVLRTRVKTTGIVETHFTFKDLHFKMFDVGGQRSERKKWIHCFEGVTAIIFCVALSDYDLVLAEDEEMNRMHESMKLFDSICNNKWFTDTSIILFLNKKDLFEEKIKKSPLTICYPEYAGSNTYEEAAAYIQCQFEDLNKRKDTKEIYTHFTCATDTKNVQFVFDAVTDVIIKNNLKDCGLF
TR SRC2 fluor cs = Total Fluorescence Counterscreen for Inhibitors of the Interaction of Thyroid Hormone Receptor and Steroid Receptor Coregulator 2. Potency, µM (series often up to 106 µM), for inactives: top-dose fluorescence change, negative = quenching. TRb/SRC2 Texas Red total fluorescence interference. 280,000 tested, 0.29% active; active = well fitted curve in either direction with a large enough effect; inconclusive = small, poorly fitted or top-dose-only effect
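Human TRβ ligand-binding domain (0.6 uM) and Texas Red SRC2 peptide (20 nM) in Tris buffer with 1 uM T3 and 5% DMSO were incubated with pinned compound for 5 hr at ambient temperature. Total fluorescence was computed as S + 2P (555/632 nm).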
An asterisk follows results filed as active; [ ] = remark or other dose. Unless noted, calls come from the whole dose curve; as a rule, active = well fitted curve in the direction sought with a large enough effect; inconclusive = small, poorly fitted or top-dose-only effect, or another doubt; inactive = no such curve, though single readings can be large; an effect the other way counts as inactive or inconclusive. Unless noted, % is set by controls: 0 for no effect and ±100 for the full control effect; potency is the fitted concentration of half-maximal effect.

Results for CN1/C(=C\C(=S)NC(=O)c2ccc([N+](=O)[O-])cc2)C(C)(C)c2ccccc21 ?
Tau fibril ThT: inconclusive; TRb SRC2 PPI: 10%; Tau fluor counter: -3%; Tau FP inhib: 3%; RGS12 GoLoco inh: 81%; TR SRC2 fluor cs: 6%

How did COc1ccccc1Nc1nc(-c2c(C)nc3ncccn23)cs1 do in these assays?
Tau fibril ThT: inconclusive; TRb SRC2 PPI: -1%; Tau fluor counter: inconclusive; Tau FP inhib: 0%; RGS12 GoLoco inh: 10%; TR SRC2 fluor cs: -2%

How did Cc1ccc(-n2ncc3c(Nc4cccc(Cl)c4)ncnc32)c(C)c1 do in these assays?
Tau fibril ThT: 3%; TRb SRC2 PPI: 2%; Tau fluor counter: inconclusive; Tau FP inhib: 25µM*; TR SRC2 fluor cs: 0%

Results for Cc1ccccc1-c1noc(-c2ccc(NCc3cccnc3)c([N+](=O)[O-])c2)n1 ?
Tau fibril ThT: 6%; TRb SRC2 PPI: 1%; Tau fluor counter: 0%; Tau FP inhib: -12%; TR SRC2 fluor cs: -4%

How did CCN(CC)c1ccc(/C=C(\C#N)c2nc(-c3cccs3)c(NC(C)=O)s2)cc1 do in these assays?
Tau fibril ThT: inconclusive; TRb SRC2 PPI: inconclusive; Tau fluor counter: 6.3µM*[quencher]; Tau FP inhib: inconclusive; TR SRC2 fluor cs: inconclusive

How did CCCCC1OC23CCCCC2C(C#N)(C#N)C1(C#N)C(=N)O3 (configuration not stated) do in these assays?
Tau fibril ThT: 4%; TRb SRC2 PPI: 7%; Tau fluor counter: 1%; Tau FP inhib: 7%; RGS12 GoLoco inh: 28µM*; TR SRC2 fluor cs: 4%

How did CCCc1nc2ccccc2n1CC(O)COc1ccc(C(=O)OC)cc1 (configuration not stated) do in these assays?
Tau fibril ThT: inconclusive; TRb SRC2 PPI: -4%; Tau fluor counter: -8%; Tau FP inhib: -7%; TR SRC2 fluor cs: inconclusive

What do the screens show for `Cc1cc(-c2csc(NCc3ccccc3)n2)c(C)n1C`?
Tau fibril ThT: inconclusive; TRb SRC2 PPI: -9%; Tau fluor counter: inconclusive; Tau FP inhib: -14%; RGS12 GoLoco inh: 86%; TR SRC2 fluor cs: 5%

Results for COc1cc(C(=O)O)ccc1O ?
Tau fibril ThT: -5%; TRb SRC2 PPI: -2%; Tau fluor counter: -5%; Tau FP inhib: -5%; RGS12 GoLoco inh: 5%; TR SRC2 fluor cs: -2%

Results for CSCC[C@H](NC(=O)CN)C(=O)N[C@@H](CC(=O)O)C(=O)N[C@@H](CO)C(=O)N[C@@H](CC(C)C)C(=O)N[C@@H](C)C(=O)N[C@@H](Cc1ccccc1)C(=O)N[C@@H](CO)C(=O)NCC(=O)NCC(=O)N[C@@H](CC(C)C)C(N)=O ?
TRb SRC2 PPI: 2%; TR SRC2 fluor cs: -2%

What do the screens show for `CCOc1ccc2[nH]c3c(N4CCc5ccccc5C4)ncnc3c2c1`?
Tau fibril ThT: inconclusive; TRb SRC2 PPI: 0%; Tau fluor counter: 14µM*[quencher]; Tau FP inhib: inconclusive; RGS12 GoLoco inh: 3%; TR SRC2 fluor cs: -5%

What do the screens show for `Cc1cc(C)c2nc3c(c([C@H](O)C4CCCCN4)c2c1)CC/C3=C/c1ccc(Cl)cc1` (some centres not stated)?
RGS12 GoLoco inh: 7%[14.2 µM]

How did Cc1[nH]n(C(N)=S)c(=O)c1N=Nc1ccc(S(=O)(=O)N2CCCCCC2)cc1 do in these assays?
Tau fibril ThT: 25µM*; TRb SRC2 PPI: -8%; Tau fluor counter: -26%; Tau FP inhib: 7%; RGS12 GoLoco inh: 2%; TR SRC2 fluor cs: -11%

How did Cc1ccc(Nc2nc(-c3cccs3)cs2)nc1 do in these assays?
Tau fibril ThT: 16µM*; TRb SRC2 PPI: -1%; Tau fluor counter: 22µM*[quencher]; Tau FP inhib: -9%; RGS12 GoLoco inh: 15%; TR SRC2 fluor cs: -6%

How did Clc1ccc2c(c1)-n1cc(-c3ccccc3)nc1CO2 do in these assays?
Tau fibril ThT: inconclusive; TRb SRC2 PPI: -10%; Tau fluor counter: -21%; Tau FP inhib: -15%; TR SRC2 fluor cs: 11µM*[quencher]

How did C/C(=N\Nc1ccc([N+](=O)[O-])cc1)c1cccc(N)c1 do in these assays?
Tau fibril ThT: 3.5µM*; TRb SRC2 PPI: -9%; Tau fluor counter: 16µM*[quencher]; Tau FP inhib: inconclusive; RGS12 GoLoco inh: 13%; TR SRC2 fluor cs: -7%

Results for O=C(CSc1nc2ccccc2c(=O)n1-c1ccc(F)cc1F)c1c[nH]c2ccccc12 ?
Tau fibril ThT: inconclusive; TRb SRC2 PPI: 5%; Tau fluor counter: inconclusive; Tau FP inhib: 28µM*; RGS12 GoLoco inh: -5%; TR SRC2 fluor cs: 1%

What do the screens show for `Cc1ccccc1S(=O)(=O)O[C@@H]1NS(=O)(=O)c2ccccc21`?
RGS12 GoLoco inh: 5%[14.2 µM]

What do the screens show for `COC(=O)c1cc(NC(=O)c2cc(-c3ccc(Cl)cc3)oc2C(F)(F)F)ccc1N1CCOCC1`?
TRb SRC2 PPI: 0%; Tau fluor counter: inconclusive; Tau FP inhib: -1%; RGS12 GoLoco inh: 7%; TR SRC2 fluor cs: 0%

Compound activity (PubChem)
